# This is a sample that favours compounds with a hit; in the whole collection about 12% have one here.
# NS1 inh – blocks influenza NS1 protein function; actives 0.4% (n = 270,000); Potency, µM (series often up to 46.1 µM); AID 2326; also: actives are rising curves; nearly all actives have a fitted effect of over 50% in size
#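 In this qHTS, NS1 from influenza A is expressed in budding yeast, where it slows growth. Cells are switched from glucose to 2% galactose medium (pH 6.0, -URA), treated with compound, and growth recovery is read at OD600.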
# SARS PLP yeast – SARS-CoV PLP inhibition in yeast; actives 0.19% (n = 330,000); S. cerevisiae expressing SARS-CoV PLpro, growth rescue; Potency, µM (doses to about 32.9 µM), actives largely listed as activators; AID 485353; also: nearly all actives have a fitted effect of over 55% in size
# Shiga inhibitor – Shiga toxin inhibition; actives 9.2% (n = 290,000); Vero cells, Shiga toxin protein synthesis inhibition reporter; inhibition, % at 38.7 µM; in the data active = inhibition mostly above about 28%, no sharp cut-off; inactive = mostly below about 43%
# Cycloheximide cs – counter-screen for Shiga toxin inhibitors: cycloheximide protein synthesis inhibition | cell reporter, cycloheximide protein synthesis inhibition counterscreen | max response, % | actives 12% (n = 300,000); in the data active = max response mostly above about 13%, no sharp cut-off; inactive = mostly below about 14%; also: read at 38.3 µM for the half of the compounds with a filed dose
# Hits are given with their value; i = inactive; ? = inconclusive; nt = not tested or not shown; [ ] = dose if it differs, or a comment. Unless noted, calls follow the shape of the full dose curve.
SMILES,NS1 inh,SARS PLP yeast,Shiga inhibitor,Cycloheximide cs
COc1ccc(-c2ccc(NC(=O)c3ccc(Br)o3)cc2)nn1,nt,i,nt,nt
CCOc1ccc(C(=S)N2CCN(C)CC2)cc1,nt,i,i,i
COc1ccc(CCNC(=O)C2CC(c3ccc([N+](=O)[O-])cc3)=NO2)cc1 (stereo not given),i,i,43.4,33.4
COc1ccc(C(=O)Nc2ccc(N3CCCC3)cc2)cc1,i,i,i,i
N#C/C(=C\c1ccc(N2CCCCC2)o1)C(N)=O,i,i,i,16.9
COc1cc(SC)ccc1C(=O)Nc1ccc(C)cc1,i,i,69,36
CC(C)c1ccc(NC(=O)c2cccnc2)cc1,i,i,i,23
O=C(N/N=C/c1cccc([N+](=O)[O-])c1)c1c[nH]c2ccccc12,i,i,79,34
CCCOc1ccc2cc(-c3ccccn3)c(=O)oc2c1,i,i,i,39
Cc1cccc(C)c1NC(=O)CSc1nc(-c2ccco2)cc(C(F)(F)F)n1,i,i,i,i
Cc1cccc(NC(=O)c2sc(Cl)nc2-c2ccccc2)c1,?,i,i,i
COc1cc(OC)cc(C(=O)NC2CCCCCCC2)c1,i,i,i,i
COC(=O)c1ccccc1NC(=S)NC(=O)COc1ccccc1Cl,i,i,i,i
Cc1cc(=O)oc2cc(NC(=O)Cc3ccccc3)ccc12,i,i,45.0,i
O=C(NCC(=O)N1CCN(S(=O)(=O)c2ccccc2C(F)(F)F)CC1)c1sc2ccccc2c1Cl,nt,i,nt,nt
Cc1cc(SCc2cccc([N+](=O)[O-])c2)nc(=O)[nH]1,i,i,i,i
Cc1cc(OCC(=O)NN2C(=O)c3ccccc3C2=O)ccc1Cl,i,i,i,i
O=C(COC(=O)c1cc(Cl)ccc1O)NCCC1=CCCCC1,nt,i,nt,nt
COc1ccc(/C=N/NC(=O)c2ccccc2O)cc1Cn1cc(Cl)cn1,i,i,i,16
CCOC(=O)N1CCN(C(=O)c2cc(COc3cccc(C(C)=O)c3)on2)CC1,i,i,i,41
Cc1ccc(Cl)cc1NC(=O)c1cccc(OC(F)F)c1,i,i,i,i
O=C(NCC(=O)N(c1cnc2ccccc2c1)C(C(=O)NC1CCCC1)c1ccncc1)c1ccco1 (stereo not given),i,i,i,15
Clc1cncc(Cl)c1N/N=C/c1ccncc1,i,i,i,i
CCOC(=O)c1ccc(NC(=O)CSCc2ccco2)cc1,i,i,32,13
COc1ccc(NC(=O)c2sc(-c3ccccc3)nc2C)c(OC)c1,i,i,i,i
SMILES,NS1 inh,SARS PLP yeast,Shiga inhibitor,Cycloheximide cs
O=C(Nc1ccc(Cl)cc1)NC1CCCCC1,i,i,i,38.0
CN(C)Cc1c(O)ccc2cc(-c3nc4ccccc4n3C)c(=O)oc12,?,i,i,20.1
COc1ccc(-c2nc(S(=O)(=O)c3ccccc3)c(NCCCN3CCOCC3)o2)cc1,nt,i,nt,nt
Cc1ccc(S(=O)(=O)Nc2ccccc2C(=O)N2CCCCC2)cc1,i,i,i,i
N#Cc1c(N2CCCC2)nsc1-c1ccccc1,i,i,102,52
CCC(=O)N/N=C(\C)CC(=O)Nc1ccc2c(c1)OCCO2,?,i,i,i
COc1ccc(C(=O)N2CC(=O)Nc3ccc(F)cc3C2c2ccccc2)cc1 (stereo not given),i,i,i,i
O=C(CC1SCCNC1=O)Nc1cccc([N+](=O)[O-])c1 (stereo not given),i,i,i,i
CC1=NN(c2ccccc2)C(=O)/C1=C/c1ccc[nH]1,i,i,77.9,21.3
Cc1ccc(-c2nn(-c3ccccc3)cc2CC(=S)N2CCOCC2)cc1,i,i,i,i
O=C(Nc1ccc2c(c1)OCO2)C1CCCCC1,i,i,38,33
CCOC(=O)c1cnc2c(C(=O)OC)cccc2c1NCc1ccco1,i,i,i,i
Cc1cc(SCC(=O)c2ccc(O)c(O)c2)n2nc(C)c(-c3ccccc3)c2n1,i,?,i,i
N#Cc1nc(COc2ccccc2)oc1NCCCn1ccnc1,i,i,32.6,27.3
CN(C)C(=O)CSc1nnc(CCN)o1,i,i,i,i
CCCCCCn1c(/C=C/c2ccccc2)nc2ccccc21,nt,nt,101,47
O=C(COc1ccc(/C=N/NC(=O)c2cccnc2)cc1)Nc1ccccc1,i,i,i,29
Cc1ccc(S(=O)(=O)N[C@@H](Cc2ccccc2)C(=O)N2CCC(C(=O)N[C@@H](CC(C)C)C(=O)O)CC2)cc1,i,i,i,i
COC(=O)CN(C)C(=O)c1ccc2nc(Cc3cccc(Cl)c3)oc2c1,i,i,nt,51
Cc1ccc2nc(NC(=O)C3CCCN(S(=O)(=O)c4cccc5nsnc45)C3)sc2c1 (stereo not given),i,i,i,24.7
O=C(Nc1ccc2oc(-c3ccncc3)nc2c1)c1ccc(F)cc1,nt,i,i,i
CC(C)C[C@H](NC(=O)[C@@H]1Cc2ccccc2CN1)C(=O)Nc1ccc(C(C)C)cc1,i,i,i,23
C(=N\N(c1ccccc1)c1ccccc1)/c1ccc2c(c1)OCO2,i,i,i,i
Cc1ccccc1/C=C1\CCCc2ccccc2C1=O,i,i,80,45
COc1ccc2nc(SCc3ccccc3C)nc(C)c2c1,i,i,i,12.1
SMILES,NS1 inh,SARS PLP yeast,Shiga inhibitor,Cycloheximide cs
COc1ccc(/C=N/N2CCOCC2)cc1COc1ccc(F)cc1,nt,i,i,35
NC(=O)C1CCN(Cc2ccc(OCc3ccccc3)cc2)CC1,i,i,54,25
COC(=O)c1sccc1NC(=O)Nc1ccc(F)cc1,i,i,i,30
COc1ccc(/C=C2/SC(=S)N(CCCC(=O)N3CCN(C)CC3)C2=O)cc1,i,?,35,12
S=C(NCc1cccs1)Nc1ccccc1,i,i,i,i
CC(=O)c1coc2c1cc(O)c1ccccc12,i,i,i,i
O=C(O)/C=C/C(=O)Nc1ccccc1SC(F)(F)F,i,i,i,i
O=C(Nc1ccccn1)c1ccc(Cl)s1,i,i,99.7,62.2
C/C(CC(=O)NC1CCCC1)=N\NC(=O)Cc1cccs1,i,i,i,15
O=C(Nc1nccs1)c1sc2cc(Cl)ccc2c1Cl,i,i,63.1,38.5
CCOc1ccc(C(=S)N2CCCC2)cc1,i,i,87.7,13.9
COc1ccc(OCCSc2nc(C)nc3ccccc23)cc1,nt,i,i,43
O=C(/C=C/c1ccc(Cl)cc1)N1CCOCC1,i,i,54,35
CC1=C(C(=O)N2CCN(c3cc(C)ccc3C)CC2)C2(CCC(C)CC2)OC1=O (stereo not given),i,i,i,i
Cc1ccc(-c2nnc(-c3cccc(Br)c3)o2)cc1,i[9.22 µM],i,41.5,26.1
CCN(CC)S(=O)(=O)c1ccc(N2CCN(C)CC2)c(NC(=O)COc2ccc(F)cc2Cl)c1,nt,i,nt,nt
